12-LOX inh: Primary qHTS assay for inhibitors of human arachidonate 12S-lipoxygenase (ALOX12): Round 2. Potency, µM (doses to about 108 µM), without a hit: at the top dose activity change, negative = inhibition, usual class: inhibitors. Polyunsaturated fatty acid lipoxygenase ALOX12 (Homo sapiens), P18054. purified 12hLO, xylenol orange hydroperoxide absorbance. 580,000 compounds, 1.1% hits
Target sequence (P18054 whole entry, looked up): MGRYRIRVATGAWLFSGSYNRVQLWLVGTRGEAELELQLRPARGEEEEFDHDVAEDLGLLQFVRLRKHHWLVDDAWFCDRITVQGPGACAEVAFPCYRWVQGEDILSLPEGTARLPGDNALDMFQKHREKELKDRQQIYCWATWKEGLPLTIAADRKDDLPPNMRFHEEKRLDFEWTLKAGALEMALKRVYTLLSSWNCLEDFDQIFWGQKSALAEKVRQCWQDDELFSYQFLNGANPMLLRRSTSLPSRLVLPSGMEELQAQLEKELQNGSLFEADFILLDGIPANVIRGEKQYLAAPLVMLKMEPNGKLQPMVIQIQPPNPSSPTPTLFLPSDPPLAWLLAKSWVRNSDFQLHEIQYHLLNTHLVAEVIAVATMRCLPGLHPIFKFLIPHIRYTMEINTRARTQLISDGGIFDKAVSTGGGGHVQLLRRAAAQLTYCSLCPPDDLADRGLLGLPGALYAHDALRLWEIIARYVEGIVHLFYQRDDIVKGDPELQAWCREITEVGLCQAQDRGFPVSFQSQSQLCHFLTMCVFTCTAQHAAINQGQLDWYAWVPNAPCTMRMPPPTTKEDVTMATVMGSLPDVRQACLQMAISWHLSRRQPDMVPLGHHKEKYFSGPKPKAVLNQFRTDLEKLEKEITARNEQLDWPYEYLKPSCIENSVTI
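Hydroperoxide product was detected by ferrous iron/xylenol orange as the 573 to 405 nm absorbance ratio. Arachidonic acid at 40 uM (final) was turned over for 30 min at room temperature by 150 nM human 12hLO, pH 7.0 Hepes buffer, after 15 min compound preincubation.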
DT40 TDP1 CPT: qHTS for Inhibitors of human tyrosyl-DNA phosphodiesterase 1 (TDP1): qHTS in cells in presence of CPT; chicken DT40 Tdp1-/-;hTDP1 cells + 20 nM CPT, ATP luminescence, 48 h; Potency, µM (doses to about 46.2 µM), inactives show at the highest dose activity change, negative = growth inhibition, usual class: inhibitors; 420,000 compounds, 12% hits; note: nearly all actives have a fitted effect of over 55% in size
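Chicken DT40 Tdp1-/- cells complemented with human TDP1, 400 cells/well, exposed to compounds plus 20 nM camptothecin for at least 48 h at 37 C; viability read as ATP content by CellTiter-Glo luminescence.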
RORg inh: qHTS for inhibitors of ROR gamma transcriptional activity | Nuclear receptor ROR-gamma (Mus musculus), P51450 | Drosophila S2 Gal4-RORgamma UAS-luciferase reporter, 20 h | Potency, µM (highest dose often 53.6 µM), inactives show at the highest dose activity change, negative = inhibition, usual class: inhibitors | 310,000 compounds, 5.4% hits; note: nearly all actives have a fitted effect of over 60% in size
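Compounds are pin-transferred onto Drosophila Schneider cells expressing a copper-inducible Gal4–ROR gamma transactivation domain fusion. After 1 hr, copper sulfate is added to 700 uM final; luciferase is read 20 hr later.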
ELG1 repair inh: qHTS screen for small molecules that inhibit ELG1-dependent DNA repair in human embryonic kidney (HEK293T) cells expressing luciferase-tagged ELG1; HEK293T ELG1-luciferase reporter, luminescence, 16 h; DNA damage induced by 5-fluorouridine; Potency, µM (top dose mostly 46.1 µM), without a hit: at the highest dose activity change, negative = inhibition, most hits filed as inhibitors; 330,000 compounds, 2.3% hits; AID 504467, 2011; note: nearly all actives have a fitted effect of over 55% in size
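Quantitative HTS, concentration-response format. 2,000 cells/well co-treated with 5-fluorouridine and compound, 16 hr in 5% CO2 at 37 °C; ONE-Glo luminescence read after 30 min.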
VP16 counter: VP16 counterscreen qHTS for inhibitors of ROR gamma transcriptional activity; AID 2546, 2010; Potency, µM (doses to about 53.6 µM), without a hit: at the highest dose activity, negative = inhibition, actives largely listed as inhibitors; 310,000 compounds, 3.5% hits; Drosophila S2 Gal4-VP16 UAS-luciferase, luminescence, 20 h;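 note: Gal4-VP16 expression switched on by copper sulfate through the metallothionein promoter; nearly all actives have a fitted effect of over 50% in size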
DT40 TDP1 no CPT: qHTS for Inhibitors of human tyrosyl-DNA phosphodiesterase 1 (TDP1): qHTS in cells in absence of CPT; DT40 Tdp1-/- hTDP1 cells, no CPT, ATP luminescence, 48 h; Potency, µM (highest dose often 46.2 µM), inactives show top-dose activity change, negative = growth inhibition, hits mostly inhibitors; 420,000 compounds, 15% hits; AID 686978, 2013; note: nearly all actives have a fitted effect of over 55% in size
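Seeded 400 DT40-hTDP1 cells/well (vehicle DMSO, no 20 nM CPT); pinned compounds; ≥48 hr at 37 °C; CellTiter-Glo luminescence as viability measure.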
Active calls of the source: *; i = inactive; ? = inconclusive; / = no result given; ! = not active in a repeat; [ ] = remark or other dose. Only some compounds are listed: those with a hit (about 15% of all), similar ones and a draw of the others. Calls come from the whole dose curve; as a rule, active = well fitted curve in the direction sought with a large enough effect; inconclusive = small, poorly fitted or top-dose-only effect, or another doubt; inactive = no such curve, though single readings can be large; an effect the other way counts as inactive or inconclusive. % is set by controls: 0 for no effect and ±100 for the full control effect; potency is the fitted concentration of half-maximal effect.

SMILES	12-LOX inh	DT40 TDP1 CPT	RORg inh	ELG1 repair inh	VP16 counter	DT40 TDP1 no CPT
Cc1c(C(=O)N2CCN(C(=O)c3ccco3)CC2)[nH]c2c1C(=O)CC(C)(C)C2	-2.7%	/	/	/	/	/
CCCCOc1ccc(C(=O)NCC2(c3ccccc3)CCOCC2)cc1	-5.8%	20.6µM*	-8.1%	-11.8%	-10.4%	?
O=C(NCc1ccc2c(c1)OCO2)c1cc2ccccc2oc1=O	0.0%	0.0%	-3.8%	?	-2.2%	-14.3%
CCCCOc1cc(NCc2ccccc2)c2ncn(C(C)C)c2c1	?	23.1µM*	/	1.1%	/	20.6µM*
COc1ccccc1CNC(=O)[C@@H](C)C1CC[C@@]2(C)CC[C@H](NC(=O)C3CCCCC3)[C@@H](C)[C@@H]2[C@H]1O (some centres undefined)	-1.3%	/	/	/	/	/
O=C1CCCC/C=C\C[C@H](CC(=O)N(CCO)Cc2ccccc2)C(=O)NC[C@H](c2ccccc2)O1	0.3%	?	/	0.9%	/	?
O=C(CCC1CCCN(C(=O)COc2ccccc2)C1)N1CCN(c2ccccn2)CC1 (centres undefined)	-11.2%	?	-28.7%	20.6µM*	-8.6%	-22.5%
O=C1NC2(CCN(C(=O)c3ccccc3)C2)N=C1c1cccnc1 (centres undefined)	8.0%[176 µM]	/	/	/	/	/
COc1ccc(CCN(C)C(=O)c2cc(S(=O)(=O)NCc3ccccc3)ccc2C)cc1OC	0.5%	?	/	8.2µM*	/	?
CN(C)c1ccc(-c2nnn(CC(=O)Nc3ccccc3N3CCOCC3)n2)cc1	12.9%	?	26.6%	14.6µM*	-10.4%	?
O=C(Nc1nc(-c2ccc3c(c2)Cc2ccccc2-3)cs1)c1ccccc1	?	?	?	27.9%	-17.4%	?
COCCNC(=S)N/N=C/c1c2ccccc2cc2ccccc12	39.8µM*	3.66µM*	7.08µM*	?	?	4.11µM*
O=C(Nc1ccc(Cl)cc1)N1CCC(c2nc(-c3ccc(F)cc3)no2)CC1	-6.0%	10µM*	?	-26.8%	?	11.2µM*
CCCCCCC(=O)Nc1nc(C)c(-c2csc(Nc3ccccc3OC)n2)s1	?	?	?	?	5.3%	20.6µM*
Cc1ccc(C(=O)c2ccccc2C(=O)OCCOc2ccc(Cl)cc2Cl)cc1	-5.3%	/	/	/	/	/
O=c1c(-c2ccc([N+](=O)[O-])cc2)coc2c(O)c(O)ccc12	6.31µM*	?	12.1%	?	2.0%	?
N=c1n(CCN2CCCCC2)c2ccccc2n1CC(O)COc1ccc(Cl)cc1Cl (centres undefined)	?	3.66µM*	/	/	/	4.61µM*
CCN(CC)S(=O)(=O)c1cc(NC(=O)C(C)N2CCc3ccccc32)ccc1C (centres undefined)	7.1%	?	37.2%	?	4.6%	25.9µM*
CCc1c(C)nc(N2CCN(Cc3ccc4c(c3)OCO4)CC2)[nH]c1=O	255.7%	-27.1%	0.2%	-11.7%	0.5%	-14.3%
CN1CCN(CCOc2ccc3c(=O)c(-c4ccccc4)coc3c2)CC1	5.5%	/	/	/	/	/
COc1ccc(C(=O)NC2(C(F)(F)F)NC(=O)N(c3ccccc3)C2=O)cc1OC (centres undefined)	-53.9%	/	/	/	/	/
CCc1nc2sc(C(C)=O)c(N)c2c2c1CCCC2	?	?	-12.8%	-0.9%	3.2%	14.6µM*
CN1[C@@H](CCC(=O)N2CCc3ccccc32)CNC(=O)[C@@H]2[C@H]1CCN2Cc1ccc(S(C)(=O)=O)cc1	51.0%	/	/	/	/	/
Cc1cc(NCc2ccccc2)n2ncc(-c3ccccc3)c2n1	1.5%	-1.5%	-27.0%	?	-3.9%	?
COc1ccccc1-c1coc2cc(OC(=O)c3ccccc3C)ccc2c1=O	7.0%	/	/	/	/	/
SMILES	12-LOX inh	DT40 TDP1 CPT	RORg inh	ELG1 repair inh	VP16 counter	DT40 TDP1 no CPT
COCCNC(=S)N1CCC2CC1c1cc(-c3ccc4c(c3)OCO4)ccc12 (centres undefined)	28.2µM*	16.4µM*	/	/	/	?
O=C(COc1ccccc1Cl)c1ccccc1	53.8%	/	/	/	/	/
COc1ccc(S(=O)(=O)Nc2ccc(S(=O)(=O)N3CCCCC3)cc2)cc1C	0.1%	0.2%	?	-2.5%	-20.8%	-10.9%
COc1ccc(C(CC(=O)N2CCC(C(N)=O)CC2)c2ccccc2)cc1 (centres undefined)	-3.6%	/	/	/	/	/
Cc1ccccc1-c1noc(CSc2nnc(C3CC3)n2-c2ccccc2)n1	-19.6%	/	/	/	/	/
COc1cc2c(cc1OC)-c1c(c(C(=O)NCCN(C)C)nn1-c1ccc(C)cc1)C2	0.0%	/	/	/	/	/
Cc1cc(C)c2c(N)c(C(=O)Nc3ncc(C)s3)sc2n1	0.0%[57.4 µM]	16.4µM*	2µM*	?	2.82µM*	18.4µM*
O=C(NC(=S)Nc1ccccc1)c1csnn1	?	0.0%	5.62µM*	?	?	8.9%
O=S(=O)(Nc1cc(Cl)ccc1-n1cncn1)c1cc(Br)ccc1Br	?	25.9µM*	/	23.1µM*	/	5.8µM*
CC(C)(C)c1ccc(C(=O)Nc2nc3c(s2)C[C@@H]2[C@](C)(CO)[C@H](O)CC[C@@]2(C)[C@@H]3CC(=O)N2CCOCC2)cc1	6.2%	/	/	/	/	/
Cc1nc2c(-c3ccc(F)cc3)c(C)nn2c(C)c1CCC(=O)NCc1ccc(Cl)cc1	-16.5%	-10.3%	/	/	/	-30.0%
CCOc1ccc(-c2cc(C(=O)NCCCn3ccnc3)c3cc(Br)ccc3n2)cc1	?	11.6µM*	?	?	?	10.3µM*
Cc1cccc(CN2C(=O)N(c3ccc(C(C)C)cc3)S(=O)(=O)c3ccccc32)c1	-20.5%	?	/	/	/	23.1µM*
Fc1ccccc1-c1n[nH]c(=S)n1C1CC1	?	/	10µM*	2.9%	?	/
Cc1cccc(-c2nn(-c3ccccc3)cc2C(=O)N(C)CC(=O)Nc2ccc(N3CCOCC3)cc2)c1	?	-22.6%	/	11.6µM*	/	-28.6%
CCc1ccccc1NC(=O)c1nc(-c2ccccc2)oc1C	5.4%	/	/	/	/	/
COCCn1c(SCC(=O)Nc2cccc(C(F)(F)F)c2)nc2ccsc2c1=O	-28.1%	/	/	/	/	/
COc1ccc(NC(=O)CN2CCN(Cc3ccc(F)cc3)S2(=O)=O)cc1Cl	-1.2%	?	/	/	/	20.6µM*
COc1cccc(N2C(=O)NC(=NC3CCCC3)C23CCCN([S+](=O)([O-])c2cccc(C(F)(F)F)c2)C3)c1 (centres undefined)	1.4%[6.33 µM]	/	/	/	/	/
CCCc1cc(C(=O)NC(C)c2ccccn2)sc1C (centres undefined)	-82.8%	/	/	/	/	/
COc1ccc(CC(=O)N2Cc3ccccc3CC3(CCN(CC4CCNC4)C3)C2)cc1 (centres undefined)	-27.5%[6.33 µM]	/	/	/	/	/
CCCCCOc1ccc(Cn2ccnc2)cc1[N+](=O)[O-]	-9.5%	?	?	?	-2.6%	?
